The full data set covers some 8,800 targets. This sample favours those with a hit. About 0.5% of all pairs of compound and target were hits. A number with no mark means an inactive call.
compound: Cc1nc(Nc2ncc(C(=O)Nc3c(C)cccc3Cl)s2)cc(N2CCN(CCO)CC2)n1 [dasatinib]; experiment: log2 fold change, soluble protein after heating vs DMSO (PISA); higher = thermal stabilisation; K562 lysate, 10 uM; active = over 0.2 and 3.5 SD of the protein, either way, in both replicates (recomputed)
Outline: (§1)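 Log-two fold change in thermal stability relative to solvent controls is reported from duplicates. For each sample, crude K562 extract from dounce-homogenised pellets in PBS pH 7.4 with 1 mM MgCl2, at 1 mg/mL protein, was treated with 10 μM compound for 30 min. Aliquots heated for 3 min across 48°C-58°C were pooled, brought to 0.5% NP-40 at 4°C and cleared at 21,000xg for 90 min. The supernatant was quantified by TMTpro 16plex LC-MS/MS with channel sums equalised.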

Chain of UniProt P22695 (P22695 whole entry, looked up): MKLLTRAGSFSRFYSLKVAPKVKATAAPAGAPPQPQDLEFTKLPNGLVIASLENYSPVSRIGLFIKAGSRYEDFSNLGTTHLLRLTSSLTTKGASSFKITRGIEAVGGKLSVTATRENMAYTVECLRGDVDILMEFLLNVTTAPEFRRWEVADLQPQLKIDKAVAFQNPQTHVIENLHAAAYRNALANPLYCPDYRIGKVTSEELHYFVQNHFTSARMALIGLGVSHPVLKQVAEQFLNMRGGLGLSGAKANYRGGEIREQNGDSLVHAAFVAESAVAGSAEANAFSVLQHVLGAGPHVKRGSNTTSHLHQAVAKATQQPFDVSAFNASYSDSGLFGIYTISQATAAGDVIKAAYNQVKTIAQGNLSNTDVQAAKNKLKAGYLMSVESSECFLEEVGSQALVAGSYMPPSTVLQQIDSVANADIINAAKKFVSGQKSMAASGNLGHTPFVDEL
Chain of UniProt Q5SVZ6 (Q5SVZ6 whole entry, looked up): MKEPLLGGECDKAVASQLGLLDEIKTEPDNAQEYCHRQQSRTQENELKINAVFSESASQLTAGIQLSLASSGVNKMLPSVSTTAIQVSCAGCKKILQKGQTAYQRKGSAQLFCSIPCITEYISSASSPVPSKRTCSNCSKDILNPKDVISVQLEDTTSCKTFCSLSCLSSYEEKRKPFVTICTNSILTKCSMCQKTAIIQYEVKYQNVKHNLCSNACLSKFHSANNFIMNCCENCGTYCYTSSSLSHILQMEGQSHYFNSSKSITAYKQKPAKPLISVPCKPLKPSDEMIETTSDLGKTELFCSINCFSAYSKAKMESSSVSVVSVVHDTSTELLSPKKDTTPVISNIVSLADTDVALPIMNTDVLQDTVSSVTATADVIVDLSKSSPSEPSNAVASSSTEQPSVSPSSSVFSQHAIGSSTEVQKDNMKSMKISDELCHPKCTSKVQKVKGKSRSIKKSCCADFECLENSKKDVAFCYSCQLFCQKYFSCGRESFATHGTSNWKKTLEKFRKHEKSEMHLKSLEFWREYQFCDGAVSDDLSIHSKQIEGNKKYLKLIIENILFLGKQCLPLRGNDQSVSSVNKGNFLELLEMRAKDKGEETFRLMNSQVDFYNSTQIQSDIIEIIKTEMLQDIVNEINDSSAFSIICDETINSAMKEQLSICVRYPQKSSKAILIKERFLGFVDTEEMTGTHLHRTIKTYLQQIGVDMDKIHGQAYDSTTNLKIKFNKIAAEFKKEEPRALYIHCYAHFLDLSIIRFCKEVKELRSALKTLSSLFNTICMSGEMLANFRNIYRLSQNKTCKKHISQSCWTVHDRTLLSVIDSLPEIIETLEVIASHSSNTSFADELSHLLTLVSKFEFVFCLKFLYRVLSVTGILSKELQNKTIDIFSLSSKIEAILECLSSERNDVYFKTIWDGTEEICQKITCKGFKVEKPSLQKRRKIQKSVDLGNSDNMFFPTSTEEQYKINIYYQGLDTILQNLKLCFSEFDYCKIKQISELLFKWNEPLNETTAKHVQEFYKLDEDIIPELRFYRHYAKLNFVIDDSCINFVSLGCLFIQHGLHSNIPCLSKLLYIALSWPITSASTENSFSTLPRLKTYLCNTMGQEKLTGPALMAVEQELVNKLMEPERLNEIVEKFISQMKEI
Chain of UniProt P50552 (P50552 whole entry, looked up): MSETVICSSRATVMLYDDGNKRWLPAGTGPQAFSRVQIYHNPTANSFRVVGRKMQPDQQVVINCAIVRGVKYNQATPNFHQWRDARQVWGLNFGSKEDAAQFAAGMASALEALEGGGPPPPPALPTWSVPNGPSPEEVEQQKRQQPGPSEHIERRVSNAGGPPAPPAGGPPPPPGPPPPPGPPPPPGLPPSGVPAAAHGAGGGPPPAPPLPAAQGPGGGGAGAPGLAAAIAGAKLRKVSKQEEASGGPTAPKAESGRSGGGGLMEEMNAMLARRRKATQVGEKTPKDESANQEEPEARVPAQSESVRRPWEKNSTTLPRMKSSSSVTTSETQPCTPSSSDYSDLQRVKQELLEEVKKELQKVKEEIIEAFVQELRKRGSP
Chain of UniProt P49750 (P49750 whole entry, looked up): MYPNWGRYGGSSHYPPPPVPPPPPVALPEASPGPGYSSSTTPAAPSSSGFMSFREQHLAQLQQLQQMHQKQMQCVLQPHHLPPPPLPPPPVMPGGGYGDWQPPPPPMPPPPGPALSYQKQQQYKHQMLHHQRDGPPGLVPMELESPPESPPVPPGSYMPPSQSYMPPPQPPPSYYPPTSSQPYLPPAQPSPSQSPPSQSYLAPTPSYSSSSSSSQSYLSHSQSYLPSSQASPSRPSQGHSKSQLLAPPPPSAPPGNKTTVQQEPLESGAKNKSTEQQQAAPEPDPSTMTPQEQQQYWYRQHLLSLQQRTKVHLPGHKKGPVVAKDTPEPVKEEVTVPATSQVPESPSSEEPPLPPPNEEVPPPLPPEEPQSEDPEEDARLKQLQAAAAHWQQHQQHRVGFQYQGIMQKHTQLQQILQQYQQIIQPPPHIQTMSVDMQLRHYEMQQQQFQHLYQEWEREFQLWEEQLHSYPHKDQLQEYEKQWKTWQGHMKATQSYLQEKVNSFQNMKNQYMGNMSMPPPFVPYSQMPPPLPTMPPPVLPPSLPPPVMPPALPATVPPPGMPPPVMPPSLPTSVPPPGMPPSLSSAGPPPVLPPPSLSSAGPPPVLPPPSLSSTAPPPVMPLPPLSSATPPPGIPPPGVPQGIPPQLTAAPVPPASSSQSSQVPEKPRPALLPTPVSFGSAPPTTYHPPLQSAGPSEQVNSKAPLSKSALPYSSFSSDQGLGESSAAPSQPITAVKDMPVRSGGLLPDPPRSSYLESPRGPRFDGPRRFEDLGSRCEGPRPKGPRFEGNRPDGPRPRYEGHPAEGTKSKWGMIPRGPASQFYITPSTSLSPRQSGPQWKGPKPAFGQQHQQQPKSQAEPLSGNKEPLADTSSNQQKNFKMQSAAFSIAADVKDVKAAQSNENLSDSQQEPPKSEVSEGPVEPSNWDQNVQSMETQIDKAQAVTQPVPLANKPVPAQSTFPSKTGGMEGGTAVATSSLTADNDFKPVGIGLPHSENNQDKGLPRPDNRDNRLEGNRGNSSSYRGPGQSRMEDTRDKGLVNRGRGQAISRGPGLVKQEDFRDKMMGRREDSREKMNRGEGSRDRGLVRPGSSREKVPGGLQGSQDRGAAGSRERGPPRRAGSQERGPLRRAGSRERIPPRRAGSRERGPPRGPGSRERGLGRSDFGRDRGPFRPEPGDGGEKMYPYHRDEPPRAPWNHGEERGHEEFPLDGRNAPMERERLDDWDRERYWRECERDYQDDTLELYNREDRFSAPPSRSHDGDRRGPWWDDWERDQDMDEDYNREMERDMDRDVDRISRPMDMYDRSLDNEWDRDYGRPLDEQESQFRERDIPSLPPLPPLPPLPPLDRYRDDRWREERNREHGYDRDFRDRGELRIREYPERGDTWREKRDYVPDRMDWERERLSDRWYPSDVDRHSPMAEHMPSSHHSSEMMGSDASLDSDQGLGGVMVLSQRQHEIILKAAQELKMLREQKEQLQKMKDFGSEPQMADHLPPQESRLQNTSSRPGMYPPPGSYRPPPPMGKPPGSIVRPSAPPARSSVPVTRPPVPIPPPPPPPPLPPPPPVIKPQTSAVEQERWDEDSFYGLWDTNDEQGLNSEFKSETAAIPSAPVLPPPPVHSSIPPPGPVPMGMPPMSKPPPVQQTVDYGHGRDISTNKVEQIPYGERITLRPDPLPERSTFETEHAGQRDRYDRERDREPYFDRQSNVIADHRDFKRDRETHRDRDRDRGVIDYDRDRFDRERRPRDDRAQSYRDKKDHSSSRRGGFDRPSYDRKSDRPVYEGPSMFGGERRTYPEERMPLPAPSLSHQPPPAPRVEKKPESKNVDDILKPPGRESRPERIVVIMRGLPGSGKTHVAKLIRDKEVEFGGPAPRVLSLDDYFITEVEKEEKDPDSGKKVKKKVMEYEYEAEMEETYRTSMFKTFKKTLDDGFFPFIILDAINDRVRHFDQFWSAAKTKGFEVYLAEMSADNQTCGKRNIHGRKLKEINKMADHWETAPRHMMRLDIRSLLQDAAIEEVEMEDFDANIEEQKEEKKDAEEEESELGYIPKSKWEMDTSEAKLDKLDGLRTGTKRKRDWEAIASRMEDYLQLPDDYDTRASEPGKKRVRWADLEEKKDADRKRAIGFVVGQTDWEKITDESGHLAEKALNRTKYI
Chain of UniProt Q9UKW4 (Q9UKW4 whole entry, looked up): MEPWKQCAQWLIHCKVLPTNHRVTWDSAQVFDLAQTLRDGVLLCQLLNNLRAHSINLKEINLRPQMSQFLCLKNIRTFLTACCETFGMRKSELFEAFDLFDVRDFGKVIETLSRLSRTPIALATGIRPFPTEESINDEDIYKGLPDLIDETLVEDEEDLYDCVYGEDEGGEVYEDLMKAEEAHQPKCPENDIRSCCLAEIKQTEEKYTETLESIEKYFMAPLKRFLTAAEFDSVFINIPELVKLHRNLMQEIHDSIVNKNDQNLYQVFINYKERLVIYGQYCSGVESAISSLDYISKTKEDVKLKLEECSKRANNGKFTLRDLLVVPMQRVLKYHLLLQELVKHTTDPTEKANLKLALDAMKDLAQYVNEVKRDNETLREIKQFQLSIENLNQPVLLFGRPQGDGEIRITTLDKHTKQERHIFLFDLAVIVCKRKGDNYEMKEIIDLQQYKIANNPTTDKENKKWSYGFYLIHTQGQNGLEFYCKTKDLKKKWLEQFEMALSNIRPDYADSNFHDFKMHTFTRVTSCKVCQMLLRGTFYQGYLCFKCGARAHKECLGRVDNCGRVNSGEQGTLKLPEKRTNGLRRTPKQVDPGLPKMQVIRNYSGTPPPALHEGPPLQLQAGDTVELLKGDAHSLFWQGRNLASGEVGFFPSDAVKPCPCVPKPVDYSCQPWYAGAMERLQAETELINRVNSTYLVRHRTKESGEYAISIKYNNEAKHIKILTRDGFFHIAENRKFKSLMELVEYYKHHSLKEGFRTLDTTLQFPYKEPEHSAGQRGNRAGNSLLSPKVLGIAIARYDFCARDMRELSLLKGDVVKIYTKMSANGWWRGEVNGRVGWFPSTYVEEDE

| Target | log2 fold change |
| --- | --- |
| ZDHHC17 (UniProt Q8IUH5) | -0.096 |
| VPS72 (UniProt Q15906) | -0.054 |
| ZNF609 (UniProt O15014) | -0.014 |
| UQCRC2 (UniProt P22695) | 0 |
| UPF3B (UniProt Q9BZI7) | 0.004 |
| VRK2 (UniProt Q86Y07) | 0.185 |
| ZNF598 isoform 3 (UniProt Q86UK7) | -0.063 |
| ZMYM1 (UniProt Q5SVZ6) | 0.006 |
| VARS (UniProt P26640) | -0.072 |
| VAC14 (UniProt Q08AM6) | -0.022 |
| VASP (UniProt P50552) | -0.061 |
| ZHX1 (UniProt Q9UKY1) | 0 |
| VPS54 (UniProt Q9P1Q0) | -0.112 |
| WDR91 (UniProt A4D1P6) | -0.039 |
| ZBTB40 (UniProt Q9NUA8) | -0.024 |
| YES1 (UniProt P07947) | 0.154 |

| Target | log2 fold change |
| --- | --- |
| WDR77 (UniProt Q9BQA1) | 0.093 |
| ZDHHC18 (UniProt Q9NUE0) | 0.176 |
| ZC2HC1A (UniProt Q96GY0) | -0.085 |
| VPS35L (UniProt Q7Z3J2) | -0.088 |
| VPS11 (UniProt Q9H270) | -0.003 |
| VPS13C (UniProt Q709C8) | -0.011 |
| ZMYM4 (UniProt Q5VZL5) | -0.001 |
| USP10 isoform 2 (UniProt Q14694) | -0.058 |
| XAB2 (UniProt Q9HCS7) | -0.051 |
| VAV3 isoform 4 (UniProt Q9UKW4) | -0.061 |
| WDR3 (UniProt Q9UNX4) | -0.069 |
| VAV1 (UniProt P15498) | 0.007 |
| WRN (UniProt Q14191) | -0.108 |
| WDR41 (UniProt Q9HAD4) | 0.028 |
| YLPM1 (UniProt P49750) | 0.018 |

compound: Cc1ncc(-c2ccnc(Nc3ccc(S(C)(=O)=O)cc3)n2)n1C(C)C; experiment: as above
Outline: as §1

| Target | log2 fold change |
| --- | --- |
| ZDHHC17 (UniProt Q8IUH5) | -0.115 |
| VPS72 (UniProt Q15906) | 0.05 |
| ZNF609 (UniProt O15014) | 0.001 |
| UQCRC2 (UniProt P22695) | 0.004 |
| UPF3B (UniProt Q9BZI7) | 0.014 |
| VRK2 (UniProt Q86Y07) | 0.017 |
| ZNF598 isoform 3 (UniProt Q86UK7) | 0.031 |
| ZMYM1 (UniProt Q5SVZ6) | -0.019 |
| VARS (UniProt P26640) | 0 |
| VAC14 (UniProt Q08AM6) | 0.009 |
| VASP (UniProt P50552) | -0.014 |
| ZHX1 (UniProt Q9UKY1) | 0.06 |
| VPS54 (UniProt Q9P1Q0) | 0.205 |
| WDR91 (UniProt A4D1P6) | -0.01 |
| ZBTB40 (UniProt Q9NUA8) | 0.086 |
| YES1 (UniProt P07947) | -0.104 |

| Target | log2 fold change |
| --- | --- |
| WDR77 (UniProt Q9BQA1) | 0 |
| ZDHHC18 (UniProt Q9NUE0) | -0.047 |
| ZC2HC1A (UniProt Q96GY0) | 0.002 |
| VPS35L (UniProt Q7Z3J2) | 0.022 |
| VPS11 (UniProt Q9H270) | -0.018 |
| VPS13C (UniProt Q709C8) | -0.069 |
| ZMYM4 (UniProt Q5VZL5) | -0.005 |
| USP10 isoform 2 (UniProt Q14694) | 0.013 |
| XAB2 (UniProt Q9HCS7) | 0.048 |
| VAV3 isoform 4 (UniProt Q9UKW4) | -0.055 |
| WDR3 (UniProt Q9UNX4) | -0.016 |
| VAV1 (UniProt P15498) | 0.009 |
| WRN (UniProt Q14191) | -0.004 |
| WDR41 (UniProt Q9HAD4) | -0.011 |
| YLPM1 (UniProt P49750) | -0.384 (active) |

— the supplement of paper PMC10849652
